PostGolgi ctrl = yeast control strain growth, post-Golgi counter-screen; efflux-deficient yeast background strain, growth absorbance A615, 16 h; inhibition, % at 10 µM; hit rate 5% among 98,000
PostGolgi yeast = growth inhibition of a yeast mutant, post-Golgi transport screen; post-Golgi transport phenotypic cell assay; inhibition, % at 10 µM; hit rate 0.9% among 98,000; AID 739;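 note: yeast cells grown in 1536-well plates; yeast grown about 18 h at 30C before absorbance read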
EphB4 antag = antagonists of human EphB4-ephrin-B2 interaction. inhibition, % at 7 µM. hit rate 0.15% among 97,000. EphB4 LBD / TNYL-RAW-Alexa532 peptide, fluorescence polarization;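 active = inhibition above the screen-wide mean inhibition plus 3 SD, cut at about 15% in these data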;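 note: 0% = DMSO wells and 100% = excess unlabeled TNYL-RAW peptide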
Candida biofilm = kills Candida albicans biofilms; C. albicans biofilm + clotrimazole, Alamar Blue; inhibition, % at 6 µM; hit rate 0.14% among 85,000; AID 834;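 active = inhibition above 20%; inactive = inhibition below 20%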;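 note: preformed 24 hr biofilms exposed to compound for 48 hr; 0% = biofilm without compound and 100% = blank killed by clotrimazole plus chlorhexidine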
* = called active by the depositor; nt = not tested or not shown. Only some compounds are listed: those with a hit (about 5.2% of all), similar ones and a draw of the others. Cut-off read from the data, not from the text of the source, unless noted: active = inhibition above about 30%; inactive = the rest.

SMILES	PostGolgi ctrl	PostGolgi yeast	EphB4 antag	Candida biofilm
C=CCc1c(C)nc2c(C(=O)O)cnn2c1C	31.1*	6.7	-4.9	8.7
Cc1cc(C)cc(NC(=O)C/C(N)=N/O)c1	12.8	-4.2	-8.0	nt
Cc1cccc(N=C(N2CCOCC2)P(=O)(N2CCOCC2)N2CCOCC2)c1	3.3	-0.3	9.3	nt
COc1cccc(N2C(=O)C(c3ccccc3)=C(c3nc4ccccc4s3)C2NC(C)=O)c1 (stereo not drawn)	8.4	-3.0	4.8	10.4
CN(C)CCNC(=O)c1ccc(CS(=O)(=O)c2ccc(Br)cc2)o1	nt	nt	0.0	5.7
CCOC(=O)c1ccccc1NC(=O)c1ccc(Cl)c(S(=O)(=O)N2CCOCC2)c1	nt	nt	7.2	4.2
Cc1occc1C(=O)Nc1ccc2ccccc2c1	52.1*	-3.1	5.2	3.9
COc1ccc(C(=O)CSc2nc3nc(C)cc(C)c3c(=O)[nH]2)cc1OC	nt	nt	1.1	-3.1
CCOC(=O)CSc1nnc(CNc2ccc(Cl)cc2)n1-c1ccccc1	49.8*	59.7*	nt	7.1
COc1ccc(CCNC(=O)CCn2c(=O)oc3ccccc32)cc1	-10.1	-2.6	nt	21.2*
COc1ccc(C(=O)CSc2nnc(-c3ccccn3)n2Cc2ccco2)cc1	35.4*	2.1	1.2	-0.7
CCCn1c(CN2CCN(C(=O)c3ccco3)CC2)nc2c1c(=O)n(C)c(=O)n2C	35.4*	5.8	-1.4	nt
CCC(=O)NC1=C(C#N)C2(CCCC2)Cc2ccccc21	7.2	-5.5	nt	6.5
Cc1ccc(Nc2cc(=O)oc3ccccc23)c(C)c1	43.9*	18.3	4.1	nt
CC(C)n1c(SCC(=O)N2c3ccccc3CCc3ccccc32)nc2c1c(=O)n(C)c(=O)n2C	nt	nt	3.1	7.5
CCCCNC(=O)C1CC(c2c(Cl)cccc2Cl)=NO1 (stereo not drawn)	6.5	0.2	5.9	nt
COc1cccc(-c2nc(N3CC(C)CC(C)C3)c3ccccc3n2)c1O (stereo not drawn)	74.7*	0.6	-13.0	nt
O=C(/C(=C/c1ccc(Cl)cc1)c1nc2ccccc2[nH]1)c1cccs1	101.2*	103.7*	-1.9	nt
O=C(Cn1cc(C(F)(F)F)ccc1=O)N1CCN(S(=O)(=O)c2ccccc2)CC1	-0.7	15.2	-2.8	2.2
CCOc1ccc(CCN2C(=O)C3C4C=CC(C4)C3C2=O)cc1OCC (stereo not drawn)	5.0	2.4	-0.8	5.1
Cc1cccc(-n2ncc3c(NCc4ccc5c(c4)OCO5)ncnc32)c1	18.1	-2.8	-3.4	10.6
O=C(NC1CCCCC1)N1CCSC1=Nc1ccccc1	49.8*	5.3	5.6	nt
Cc1ccc(S(=O)(=O)Cc2ccc(C(=O)N3CCN(c4cc(C)ccc4C)CC3)o2)cc1	36.8*	-2.4	-5.9	nt
Cc1nn2c(-c3ccncc3)nnc2c2ccccc12	63.8*	11.4	-2.1	nt
Cc1cccc(NC(=O)Cn2c(C)c(C#N)c3ccccc32)c1C	2.2	-3.7	3.1	9.2
SMILES	PostGolgi ctrl	PostGolgi yeast	EphB4 antag	Candida biofilm
O=C(COc1cccc2cccnc12)N1CCc2ccccc2C1	-2.6	-2.8	-1.9	6.9
O=[N+]([O-])c1ccc(Oc2cccc(Br)c2)c2ccncc12	79.3*	7.6	1.4	2.1
COc1ccc(OCC(=O)N2CCN(c3nnc(-c4ccccc4)c4ccccc34)CC2)cc1	32.2*	-2.2	-69.4	8.4
Cc1ccc2nc(N/N=C\c3ccc([N+](=O)[O-])o3)nc(-c3ccccc3)c2c1	98.7*	107.6*	3.4	8.7
Cc1cc(C)n(-c2nc3ccccc3n3nnnc23)n1	33.7*	4.7	nt	2.6
CN(C)CC(=O)c1ccc(-c2ccccc2)cc1	4.7	0.1	-7.5	-4.1
COc1cc(/C=N/NC(=O)c2cnn3c(C)cc(-c4ccccc4)nc23)ccc1O	34.1*	-0.8	-4.0	nt
O=C1CCCc2c1cc(C(=O)Nc1ccc(Cl)cn1)c(=O)n2-c1ccccc1	9.6	-1.0	-1.4	6.7
CC(=O)Nc1ccc(-c2nnc(SCC(=O)NCc3ccco3)n2C)cc1	33.2*	4.5	-5.4	6.3
Cc1noc(C)c1COc1ccc(C(=O)OCC(=O)NC23CC4CC(CC(C4)C2)C3)cc1	36.7*	-5.9	6.9	7.7
Cc1cccc(C)c1NC(=O)CNc1ccccc1	37.4*	2.9	1.9	7.6
Cc1ccccc1CSc1nnc(-c2ccco2)n1Cc1ccco1	39.5*	-0.6	-4.6	3.7
N=c1c2c(-c3ccccc3)c(-c3ccccc3)n(Cc3ccco3)c2ncn1Cc1ccccc1	33.7*	75.3*	0.4	42.6*
CCN(CC(=O)Nc1ccc2c(c1)OC(F)(F)O2)Cc1nc2ccccc2c(=O)[nH]1	9.0	-7.5	9.2	0.9
CCOC(=O)N1CCN(C(=O)CSc2nnc(-c3cc(OC)cc(OC)c3)o2)CC1	0.3	-12.2	5.0	2.8
Oc1ccc(-c2nc3ccccn3c2NCc2ccc3c(c2)OCO3)cc1	-0.1	-2.4	2.4	0.8
CCCOc1ccc(C(=O)NNC(=S)NC(=O)c2cc(-c3ccccc3)nc3ccccc23)cc1	15.5	-13.2	6.0	nt
CCN(C1CCCCC1)S(=O)(=O)c1ccc(OC)c(C)c1	35.5*	14.5	1.1	4.2
CCOc1ccc(NC(=O)C2CCCN(S(=O)(=O)c3cccc4nsnc34)C2)cc1 (stereo not drawn)	6.7	13.6	6.9	-1.6
O=C(Nc1ccccc1)OCc1cc(-c2ccccc2Cl)on1	33.2*	1.9	-0.7	nt
CN(Cc1ccccc1)C(=O)CSc1nc2ccccc2c(=O)n1Cc1ccco1	55.9*	7.2	0.4	1.0
CCOC(=O)c1c(NC(=O)C(C)N2CCN(C(=O)c3ccco3)CC2)sc2c1CCCC2 (stereo not drawn)	12.9	-5.9	4.6	nt
Cc1ccccc1Nc1cc(=O)oc2ccccc12	7.2	17.7	-0.1	nt
O=C1C(Cl)=C(NCC2CCCO2)C(=O)N1C1CCCCC1 (stereo not drawn)	41.2*	13.3	-2.3	3.5
COC(=O)c1cc2sc(Cl)cc2n1CC(=O)N1CCCc2ccccc21	36.1*	-8.4	4.5	9.0
SMILES	PostGolgi ctrl	PostGolgi yeast	EphB4 antag	Candida biofilm
O=C(N1CCN(c2cccc(Cl)c2)CC1)C1(S(=O)(=O)c2ccc(Cl)cc2)CC1	89.9*	80.3*	0.2	3.5
CCCN1Cc2cccc(C(=O)Nc3ccc4c(c3)OCCO4)c2C1=O	35.8*	10.8	-2.8	6.0
CCCn1c(CCC(=O)O)ccc1-c1cccs1	3.9	3.0	1.8	7.7
O=C(CSc1nnc(COc2ccc(Cl)cc2)o1)N1c2ccccc2CCc2ccccc21	30.7*	-7.5	-0.5	3.6
Cc1cc(OCC(=O)Nn2cnnc2)ccc1Br	-9.1	-2.0	nt	7.9
CCOC(=O)CSc1nc(C)c2ccc(C)cc2n1	nt	nt	2.5	2.1
O=C(CCn1cnc2ccccc2c1=O)Nc1ccc(Cl)c(Cl)c1	3.3	-4.5	-1.5	41.4*
CCn1c(SCC(=O)O)nnc1C1CCCCC1	31.2*	11.6	0.9	3.8
N#Cc1nc(COc2ccccc2)oc1N1CCCCC1	2.6	5.4	-7.3	6.1
COCCNC(=O)C(c1ccc(C)o1)N(C(=O)c1snc(C(N)=O)c1N)c1cc(C)cc(C)c1 (stereo not drawn)	2.3	-2.8	-1.2	7.7
c1ccc(CCNc2ncnc3scc(C4COc5ccccc5O4)c23)cc1 (stereo not drawn)	43.5*	1.5	-3.4	0.7
N#Cc1nc(COc2ccc(Cl)cc2)oc1N1CCCCCC1	45.4*	-2.4	-1.1	5.0
